# Test results as given in PubChem BioAssay (Tox21).
# Results filed as inconclusive are left out. A number with no mark means an inactive call. The source made the active and inactive calls. Calls come from the whole dose curve.
# Biological target: Peroxisome proliferator-activated receptor gamma (Homo sapiens) (UniProt P37231)
# Assay: qHTS assay to identify small molecule antagonists of the peroxisome proliferator-activated receptor gamma (PPARg) signaling pathway (AID 743191); note: nearly all actives have a fitted effect of over 30% in size
# Conditions: HEK293H PPARg-UAS-bla, beta-lactamase ratio, antagonist, 17 h; series mostly up to 62.6 µM; ratio activity, negative = inhibition: at the top concentration
# How it was run: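 GeneBLAzer PPARg UAS-bla HEK293H cells carrying a UAS-driven beta-lactamase reporter were plated at 3000 cells/well, preincubated 5 h at 37C, then given compound for 17 h at 37C; LiveBLAzer B/G FRET substrate was read after 1 h at room temperature.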
# % is set by controls: 0 for no effect and ±100 for the full control effect; potency is the fitted concentration of half-maximal effect.
# Peroxisome proliferator-activated receptor gamma (Homo sapiens), sequence (P37231 whole entry, looked up): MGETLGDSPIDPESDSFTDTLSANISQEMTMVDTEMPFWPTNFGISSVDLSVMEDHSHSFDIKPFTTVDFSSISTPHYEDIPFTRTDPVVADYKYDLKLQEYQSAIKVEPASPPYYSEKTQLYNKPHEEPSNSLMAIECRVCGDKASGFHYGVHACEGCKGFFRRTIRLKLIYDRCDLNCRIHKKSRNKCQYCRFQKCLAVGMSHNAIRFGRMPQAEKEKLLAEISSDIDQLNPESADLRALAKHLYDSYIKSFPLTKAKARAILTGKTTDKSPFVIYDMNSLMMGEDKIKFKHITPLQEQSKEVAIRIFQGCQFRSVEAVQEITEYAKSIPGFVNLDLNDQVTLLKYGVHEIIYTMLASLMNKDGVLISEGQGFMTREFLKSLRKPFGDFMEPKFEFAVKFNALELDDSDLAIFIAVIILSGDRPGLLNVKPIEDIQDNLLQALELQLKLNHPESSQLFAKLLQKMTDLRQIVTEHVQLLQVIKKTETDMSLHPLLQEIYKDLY
SMILES,"ratio activity, negative = inhibition",Potency
O=C(O)c1ccccc1C(=O)Nc1ccc(S(=O)(=O)Nc2nccs2)cc1,5.12%,
C[C@H](CCC(=O)NCC(=O)O)[C@H]1CC[C@H]2[C@@H]3[C@H](O)C[C@@H]4C[C@H](O)CC[C@]4(C)[C@H]3C[C@H](O)[C@]12C,17.5%,
BrC/C=C/CBr,0.487% [at 29.1 µM],
Cc1nc(C)nc(N2C[C@@H](C)N(c3ccnc([C@@H](C)O)n3)[C@@H](C)C2)n1,18.5%,
Nc1cc(S(=O)(=O)O)ccc1S(=O)(=O)O,12.4%,
CCC(=O)c1ccc(O)cc1,4.76%,
CCOC(=O)CC(CC(=O)OCC)(OC(C)=O)C(=O)OCC,1.36%,
CCCCCCCCCCCCCCCC(=O)NCCO,13.3%,
NS(=O)(=O)c1ccccc1OC(F)(F)F,1.23%,
CC(C)COC(=O)CC(C(=O)OCC(C)C)S(=O)(=O)O (stereo unspecified),6.13%,
NS(=O)(=O)c1ccc(Cl)c(S(N)(=O)=O)c1,12.7%,
CO[Si](CCCS)(OC)OC,0.207%,
COC(/C=C(\C)CCC=C(C)C)OC,-0.0258%,
Cc1ccccc1OCC1CO1 (stereo unspecified),-9.59% [at 81.1 µM],
O=c1cc(O)c(Cl)c[nH]1,10.2%,
CCN(CCC#N)c1ccccc1,5.3%,
Nc1ccc(S(=O)(=O)NC(=O)c2ccccc2)cc1,-0.765%,
CC(=O)Nc1ncc([N+](=O)[O-])s1,-11.2%,

SMILES,"ratio activity, negative = inhibition",Potency
CCC(=O)OCCC(C)CCC=C(C)C (stereo unspecified),-8.4%,
C=CCCCCCCCCCCC,16.1% [at 5.95 µM],
CN(C1CCCCC1)S(=O)(=O)c1ccccc1N,-11.7%,
NCCc1ccn[nH]1,4.75%,
CCCCCCCCCCC,8.45%,
COC(=O)CCC(=O)O,2.71%,
Cc1oc(=O)oc1CN1CCN(c2cc3c(cc2F)c(=O)c(C(=O)O)c2n3C(C)S2)CC1 (stereo unspecified),2.12%,
CC1CCC(C(C)(C)S)C(=O)C1 (stereo unspecified),-10.5%,
CCCCCCCCCOCC1CO1 (stereo unspecified),3.02% [at 81.1 µM],
C1=CCC(c2ccccc2)CC1 (stereo unspecified),14.8%,
Oc1ccccc1Cc1ccccc1O,,30.9 µM (active)
C=COCCOCCOC=C,-1.24%,
C=CCOCC(O)CCl (stereo unspecified),-6.89%,
CCCCCC(=O)OCC,-17.9%,
CCCCCCCCCCCCC,2.45%,
Cc1cccc(C(=O)O)c1[N+](=O)[O-],-1.91%,
C=C(C)C(=O)OC1CC(C)CC(C)(C)C1 (stereo unspecified),6.31%,
CCCOCCOCCOCCO,9.56%,
